# Assay outcomes deposited in PubChem BioAssay by The Scripps Research Institute Molecular Screening Center.
# Most compounds without a hit are left out; they make up all but 2.6% or so of the library.
# PKA-R1A activ – PKA-R1A complex activation; P00514+P68181; AID 504707; activation, % at 11.4 µM; PKA-R1A dissociation, Cy5-IP20 fluorescence polarization; scaled: DMSO 0%, 113 µM cGMP 100%; 0.083% of 340,000 active;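 active = percent activation above the mean of all tested compounds plus 3 SD, cut at about 19% in these data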;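 also: higher means more PKAc released from R1A so a rise in polarization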
# PAFAH2 inh – inhibitors of human PAFAH2. Q99487. recombinant PAFAH2, FP-rhodamine activity probe, fluorescence polarization. 0.99% of 340,000 active. AID 492956. inhibition, % at 3.39 µM;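 active = inhibition above the mean over all tested compounds plus 3 SD, cut at about 30% in these data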;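 also: inhibitors block probe labeling of enzyme so polarization drops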
# PAFAH1B3 inh – PAFAH1B3 (human) inhibition; Q15102; 0.28% of 340,000 active; inhibition, % at 3.39 µM; recombinant PAFAH1B3, FP-rhodamine probe, fluorescence polarization;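 active = inhibition above the screen-wide average of all tested compounds plus 3 SD, cut at about 25% in these data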
# pPAFAH FP inh – pPAFAH (human) enzyme inhibition; Q13093; recombinant pPAFAH, FP-rhodamine probe fluorescence polarization; inhibition, % at 3.39 µM; 1.5% of 330,000 active; AID 463082;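 active = inhibition above the mean inhibition across the screen plus 3 SD, cut at about 25% in these data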;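 also: inhibitors block binding of the rhodamine activity-based probe so polarization drops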
# PAFAH1B2 FP inh – PAFAH1B2 (human) inhibition; 1.2% of 340,000 active; AID 492953; P68402; inhibition, % at 3.39 µM; recombinant PAFAH1B2, FP-rhodamine activity probe, fluorescence polarization;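 active = inhibition above the mean of all tested compounds plus 3 SD, cut at about 24% in these data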
# Target sequence (P68402 whole entry, looked up): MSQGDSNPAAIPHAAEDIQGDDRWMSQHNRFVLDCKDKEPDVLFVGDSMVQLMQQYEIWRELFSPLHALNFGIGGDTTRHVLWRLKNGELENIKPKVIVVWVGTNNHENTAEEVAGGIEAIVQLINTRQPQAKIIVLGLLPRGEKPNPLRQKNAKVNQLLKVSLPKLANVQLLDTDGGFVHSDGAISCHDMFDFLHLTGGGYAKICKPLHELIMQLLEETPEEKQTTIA
# PKA-R2B activ – activators of human PKA-R2B complex | activation, % at 11.4 µM | 0.079% of 340,000 active | AID 504700 | P22694+P31323 | PKA-R2B holoenzyme dissociation, Cy5-IP20 fluorescence polarization; R2B truncated from residue 108, S112A mutant; 0% DMSO only, 100% 113 µM cGMP;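 active = activation above a cutoff set at the mean over all compounds plus 3 SD, cut at about 18% in these data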;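 also: higher means more holoenzyme dissociation and a rise in polarization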
# A number is an active result; i = inactive; nt = no result given; ! = not confirmed by another sample.
SMILES,PKA-R1A activ,PAFAH2 inh,PAFAH1B3 inh,pPAFAH FP inh,PAFAH1B2 FP inh,PKA-R2B activ
CCC1CN(C(=O)NCc2ccccc2)c2cc(C)ccc2O1 (stereo not drawn),i,71,50,nt,36,i
CN1CCc2cccc3c2[C@H]1Cc1ccc(O)c(O)c1-3,i,i,i,25!,i,i
CC(C)(C)[C@H]1COC(=O)[C@@H](Cc2ccc(F)cc2)CC/C=C/C[C@@H](CC(=O)N[C@@H](CO)Cc2ccccc2)C(=O)N1,i,i,i,i,27.3,i
CC(C)(C)[C@H]1COC(=O)[C@@H](Cc2ccc(F)cc2)CC/C=C/C[C@@H](CC(=O)N[C@H](CO)Cc2ccccc2)C(=O)N1,i,i,i,i,30.5,i
Cc1cccc2c(N=O)c(O)[nH]c12,i,i,53.4,31.4,30.2,i
O=C(CCNC(=O)c1ccc([N+](=O)[O-])cc1)NC1CCCCCC1,i,i,i,i,i,i
CCCN1CNC(=S)N(c2cccc(C)c2)C1,i,i,i,i,i,i
Cc1nonc1CN(C)C(=O)c1cc(COc2ccc(F)cc2Cl)on1,i,i,i,26.1,i,i
Cc1ccc(CSc2nnc(CNc3ccc(F)cc3)o2)cc1,i,i,i,i,26,i
Cc1ccc(N(Cc2ccccc2)C(=O)c2cc(S(=O)(=O)N3CCOCC3)ccc2F)cc1,i,i,i,i,i,i
O=C(COC(=O)Cc1ccsc1)Nc1cccc(F)c1,i,i,i,29.3,i,i
CC(=O)Nc1cccc(-c2cc(-c3c(Cl)cccc3Cl)no2)c1,i,i,i,28,i,i
Cc1ccccc1-n1c(SCC(=O)Nc2c(C)cccc2C)nc(O)cc1=O,i,i,i,31,i,i
COC(=O)c1ccc(N)cc1O,i,i,i,i,i,i
COc1ccccc1N=c1oc2cc(O)ccc2cc1C(=O)NCC1CCCO1 (stereo not drawn),i,i,i,26,i,i
COc1ccc(CNC(=O)COC(=O)C2CC2C)cc1OC (stereo not drawn),i,i,i,i,i,i
Cc1ccc(S(=O)(=O)n2cnc3ccccc32)cc1,i,i,i,i,i,i
CCC(C)Sc1ccc(-c2nc3ccc(C)cn3c2NCc2ccccc2)cc1OC (stereo not drawn),i,i,i,27,i,i
S=c1[nH]nc(CSCCOc2ccccc2)o1,i,i,i,i,i,i
Cc1ccc2cc(CCNS(=O)(=O)c3ccc(F)cc3)c(=O)[nH]c2c1,i,i,i,i,i,i
Cc1ccccc1OCCCC(=O)Nc1ccc(S(=O)(=O)Nc2onc(C)c2C)cc1,i,i,i,i,i,i
N/C(=N\OC(=O)CCC1CCCCC1)c1cccc([N+](=O)[O-])c1,i,i,i,i,40,i
CCOC(=O)c1sc(NC(=O)CN(CC(C)C)CC(C)C)c(C(=O)OCC)c1C,i,i,i,i,33,i
CCN1C(=O)CC(NNC(=O)c2ccc(Cl)cc2)C1=O (stereo not drawn),i,i,i,i,i,i
O=C(NCc1ccc(F)cc1)C(=O)NCC1OCCCN1S(=O)(=O)c1cccs1 (stereo not drawn),i,i,i,i,30,i
SMILES,PKA-R1A activ,PAFAH2 inh,PAFAH1B3 inh,pPAFAH FP inh,PAFAH1B2 FP inh,PKA-R2B activ
O=C(O)C1CC2C3CC(C(=O)O)C(C3)C2C1 (stereo not drawn),i,i,i,nt,i,i
C=CCn1c(SCC(=O)c2ccc(O)c(O)c2)nnc1-c1ccc(C)cc1,i,i,i,28,i,i
COC(=O)[C@H](CCSC)NC(=O)Cn1cnc2c(NCc3ccccc3)ncnc21,i,i,i,i,i,i
NS(=O)(=O)c1ccc(N/N=C/c2ccc(C(=O)O)cc2)c([N+](=O)[O-])c1,i,i,i,i,i,i
CC1C(=O)Nc2ccc(S(=O)(=O)N3CCN(c4cccc(C(F)(F)F)c4)CC3)cc2NC1=O (stereo not drawn),i,i,i,i,i,i
O=C(Nc1ccc(S(=O)(=O)N2CCCCCC2)cc1)c1[nH]ncc1[N+](=O)[O-],i,i,i,i,i,i
CC(=O)c1ccc(NC(=S)NC2CCCC(C)C2C)cc1 (stereo not drawn),i,i,i,34,i,i
CCN1C(=O)N/C(=C/c2cc(C)n(Cc3ccccc3)c2C)C1=O,i,i,i,i,82,i
N#Cc1nc(COc2ccc(Br)cc2)oc1NCCCn1ccnc1,i,i,i,i,25,i
Cc1ccc(/C=N/Nc2ccc(C(=O)O)cc2)o1,i,i,i,i,i,i
N#C/C(=C\c1ccc(C(=O)O)cc1)c1nc2sc3c(c2c(=O)[nH]1)CCCC3,i,i,i,nt,i,i
